# In PubChem BioAssay (NCATS):
# Results filed as inconclusive are left out. A call without a number means that no potency is given here. Calls of active or inactive are those of the source. Calls come from the whole dose curve; as a rule, active = well fitted inhibition curve with a large enough effect; inconclusive = small, poorly fitted or top-dose-only effect; inactive = no such curve, though single readings can be large or run the other way.
# Assay: P-glycoprotein substrates identified in KB-3-1 adenocarcinoma cell line, qHTS therapeutic library screen (AID 1346986); note: nearly all actives have a fitted effect of over 60% in size
# Conditions: KB-3-1 parental cells viability, CellTiter-Glo, 72 h; series mostly up to 44.5 µM
# Method: The ATP-binding cassette transporters P-glycoprotein (P-gp) is known to limit brain penetration of many chemotherapy drugs. […] We used the CellTiter-Glo viability assay to test library compounds against the parental KB-3-1 human cervical adenocarcinoma cell line and the colchicine-selected sub-line KB-8-5-11 that over-expresses P-gp. KB-8-5-11 cells were also tested in the presence of a P-gp inhibitor (tariquidar) to assess reversability of transporter-mediated resistance. Of the tested compounds, a total of 90 P-gp substrates were identified including 55 newly identified P-gp substrates. Substrates were confirmed using an orthogonal killing assay against HEK-293 cells transfected with P-gp. As exemplars, we confirmed that AT7159 (cyclin-dependent kinase inhibitor); AT9283, (Janus kinase 2/3 inhibitor); ispinesib (kinesin spindle protein inhibitor); gedatolisib (PKI-587, phosphoinositide 3-kinase/mammalian target of rampamycin inhibitor); GSK-690693 (AKT inhibitor); and KW-2478 (heat shock protein 90 inhibitor) were substrates , and direct ATPase stimulation was assessed. ABCG2 was also found to confer high levels of resistance to AT9283, GSK-690693 and gedatolisib, while ispinesib, AT7519 and KW-2478 were weaker substrates.
# The HeLa derivative cell line, KB-3-1, and its colchicine-selected, P-gp-overexpressing subline, KB-8-5-11 were maintained in DMEM with 10% FCS and Pen/Strep with glutamine at 37 degree C in 5% CO2. For KB-8-5-11 cells, colchicine was added to the medium at a concentration of 100 ng/mL. HEK-293 cells transfected with empty vector (pcDNA) or vector containing human ABCB1 (MDR-19) or ABCG2 (R-5) have been described previously (Robey, Lin, Qiu, Chan & Bates, 2011) and were maintained in EMEM supplemented with 10% FCS, Pen/Strep and glutamine with 2 mg/ml G418 to select for the expression of the transporter. Cultures were confirmed to be free of mycoplasma infection using the MycoAlert Mycoplasma Detection Kit (Lonza, Walkersville, MD). For the screen, assay medium was identical to culture medium except for KB-8-5-11 where colchicine was excluded from the medium.
# All cell lines were plated into 1536-well plates at 500 cells/well in 5 uL media. Compounds were then pinned in dose-response using a 1536-head pin tool (Kalypsis, San Diego, CA) and plates were incubated at 37 degree C in 5% CO2 for an additional 72 h. CellTiter-Glo reagent (Promega) was dispensed into the wells, incubated for 5 min and luminescence was read on a ViewLux instrument (Perkin-Elmer). Cytotoxic compounds were defined as those that yielded a curve class of -1.1, -1.2, -2.1, -2.2, -2.3, or -2.4, a maximum response of >50% and an AC50 of < 10 uM. Cherry-picked hits from screening analysis were tested with both the KB pair of cell lines, and the pcDNA (empty vector control) and MDR-19 (P-gp overexpressing) pair were tested, in the absence and presence of tariquidar.
Compound,outcome,Potency
CC1OC(O[C@@H]2[C@H](O)[C@@H](OC3OC(CO)C(O)C(O)C3O)[C@H](OC(=O)[C@]34CCC(C)(C)C[C@H]3C3=CCC5[C@@]6(C)CC[C@H](O[C@@H]7O[C@H](C(=O)O)[C@@H](O)[C@H](O[C@@H]8OC[C@@H](O)[C@H](O)[C@H]8O)[C@H]7O[C@@H]7O[C@H](CO)[C@H](O)[C@H](O)[C@H]7O)[C@@](C)(C=O)C6CC[C@@]5(C)[C@]3(C)C[C@H]4O)O[C@@H]2C)C(O)C(O)C1OC1OCC(O)C(O)C1O (stereo not given in full),inactive [at 5.11 µM],
CC(C)CC[C@@H](O)[C@](C)(O)[C@H]1CC[C@@]2(O)C3=CC(=O)[C@@H]4C[C@@H](O)[C@@H](O)C[C@]4(C)[C@H]3CC[C@]12C,,inactive
CCCC1=CC2=C(CO1)C(=O)C(C)(O)C(OC(=O)c1c(C)cc(OC)cc1O)C2 (stereo not given),,inactive
COC(=O)C1=CO[C@@H](O[C@@H]2O[C@H](CO[C@@H]3O[C@H](CO)[C@@H](O)[C@H](O)[C@H]3O)[C@@H](O)[C@H](O)[C@H]2O)[C@@H]2C(CO)=CC[C@H]12,,inactive
CC1(C)CC=C(c2cnc3ccccc3c2)c2cc(C(=O)Nc3ccc(C(=O)O)cc3)ccc21,,inactive
COC(=O)c1[nH]c(=O)c2ccccc2c1-c1ccc[nH]1,,inactive
C/C=C(\C)C(=O)OC[C@H]1O[C@@H](O[C@H]2[C@@H](O[C@H]3O[C@H](COC(=O)/C(C)=C/C)[C@@H](O)[C@H](O)[C@H]3O[C@@H]3O[C@H](CO)[C@@H](O)[C@H](OC(=O)/C(C)=C/C)[C@H]3O)O[C@H](COC(=O)/C(C)=C/C)[C@@H](O)[C@@H]2O)[C@H](O)[C@@H](O)[C@@H]1O,inactive [at 9.29 µM],
Cc1c(O)cc2c(c1O)COC1(O)CCCOC21 (stereo not given),,inactive
CC12CC(O)C(O)C=C1c1cc(O)cc(O)c1C(=O)O2 (stereo not given),,inactive
N#Cc1ccc(C2CCCc3cncn32)cc1 (stereo not given),,inactive
COc1cccc(OC)c1-c1ccc(C[C@H](NC(=O)c2c(Cl)cccc2Cl)C(=O)O)cc1,,inactive
CC(=O)c1[nH]cc(CCC(=O)O)c1CC(=O)O,,inactive
O=C(OCC1=CC(Cl)C(O)C(OC(=O)c2ccccc2)C1O)c1ccccc1 (stereo not given),,inactive
C[C@@H]1O[C@@H](O[C@H]2[C@H](Oc3cc(O)c(C(=O)CCc4ccc(O)cc4)c(O)c3)O[C@H](CO)[C@@H](O)[C@@H]2O)[C@H](O)[C@H](O)[C@H]1O,,inactive
C[C@H]1CC[C@@]2(OC1)O[C@H]1CC3C4CC[C@H]5C[C@@H](O)CC[C@]5(C)C4CC(=O)[C@]3(C)[C@H]1[C@@H]2C (stereo not given in full),,inactive
C=C(CC/C=C(\C)C(=O)O)C1(O)CC=C(C)CC1 (stereo not given),,inactive
O=C1C(Cl)=C(N2CCOCC2)C(=O)N1c1ccc(Cl)c(Cl)c1,,inactive
O=C(NCC(=O)N1CCCC1)Nc1ccc2ccccc2c1,,inactive
C/C(=C\C(=O)C[C@@]12C(=O)O[C@]3(C)CC[C@H]1C[C@H]23)C(N)=O,,inactive
C[C@@H]1O[C@@H](O[C@H]2[C@H](OC(=O)[C@]34CCC(C)(C)C[C@H]3C3=CCC5[C@@]6(C)C[C@@H](O)[C@@H](O[C@@H]7O[C@H](CO)[C@@H](O)[C@H](O)[C@H]7O)[C@@](C)(CO)C6[C@H](O)C[C@@]5(C)[C@]3(C)CC4)OC[C@H](O)[C@@H]2O)[C@H](O)[C@H](O[C@@H]2OC[C@](O)(CO)[C@H]2O)[C@H]1O[C@@H]1OC[C@@H](O)[C@H](O[C@H]2O[C@H](C)[C@@H](O)[C@H](O)[C@@H]2O)[C@H]1O (stereo not given in full),inactive [at 9.29 µM],

Compound,outcome,Potency
C[C@@H]1O[C@@H](O[C@@H]2[C@@H](O)[C@H](O[C@H]3[C@H](O[C@H]4CC[C@@]5(C)C(CC[C@]6(C)C5CC=C5[C@@H]7CC(C)(C)CC[C@]7(C(=O)O[C@@H]7O[C@H](CO)[C@@H](O)[C@H](O)[C@H]7O)CC[C@]56C)C4(C)C)O[C@H](C(=O)O)[C@@H](O)[C@@H]3O)OC[C@H]2O)[C@H](O)[C@H](O)[C@H]1O (stereo not given in full),inactive [at 9.29 µM],
CC(=O)O[C@H]1C[C@@H](O)C(C)(C)C2C[C@@H](OC(C)=O)[C@@]3(C)C4=CCC(C(CO)CC(O)C5OC5(C)C)[C@]4(C)CCC3[C@]21C (stereo not given in full),,inactive
COC(=O)C1=CO[C@@H](O[C@@H]2O[C@H](CO)[C@@H](O)[C@H](O)[C@H]2O)[C@@H]2C(CO)=CC[C@H]12,,inactive
CC(=O)OC12CC(C)C(OC(=O)c3ccccc3)C1/C=C(/C)C(OC(=O)c1ccccc1)CC(=O)C(C)(C)/C=C/C(C)C2=O (stereo not given),,inactive
COc1c2cc(c(O[C@@H]3O[C@H](CO)[C@@H](O)[C@H](O)[C@H]3O)c1OC)CCCCC(O)CCc1ccc(O)c-2c1 (stereo not given in full),,inactive
O=C(O)/C=C/c1ccc(O[C@@H]2O[C@H](CO)[C@@H](O)[C@H](O)[C@H]2O)cc1,,inactive
COC(=O)[C@]1(Cc2ccc(O)c(CC=C(C)C)c2)OC(=O)C(O)=C1c1ccc(O)cc1,,inactive
CC(CCc1ccc(O)cc1)O[C@@H]1O[C@H](CO[C@@H]2OC(CO)[C@H](O)[C@H]2O)[C@@H](O)[C@H](O)[C@H]1O (stereo not given in full),,inactive
C/C(=C\CO)CC/C=C(\C)C(=O)O[C@@H]1O[C@H](CO)[C@@H](O)[C@H](O)[C@H]1O,,inactive
CC1OC(OC2CCC3(C)C(CCC4(C)C3C=CC35OCC6(CCC(C)(C)CC63)CCC45C)C2(C)CO)C(OC2OC(CO)C(O)C(O)C2O)C(O)C1OC1OC(CO)C(O)C(O)C1O (stereo not given),inactive [at 9.29 µM],
COC1OC(=O)C2=C1C1(C)CCCC(C)(C)C1CC2O (stereo not given),,inactive
C=C1CCC2C(C)(C(=O)O)CCCC2(C)C1CC/C(C)=C\CO (stereo not given),,inactive
Nc1ncnc2c1c(COc1cccc(Cl)c1)nn2C1CCOCC1,,inactive
O=C(c1c2ccccc2cc2ccccc12)N1CCC(N2CCC[C@@H](C(=O)N3CCOCC3)C2)CC1,,inactive
CCc1nn(CCO)c(CC)c1Oc1cc(C#N)cc(C#N)c1,,inactive
COC(=O)C(CC1(O)c2ccccc2N2C(=O)C(CC(C)C)NC21)n1cnc2ccccc2c1=O (stereo not given),,inactive
Cc1cn(-c2cc(NC(=O)c3ccc(C)c(Nc4nccc(-c5cnccn5)n4)c3)cc(C(F)(F)F)c2)cn1,,inactive
CC(=O)c1ccc(O[C@@H]2OC[C@@H](O)[C@H](O)[C@H]2O[C@]2(CO)O[C@H](CO)[C@@H](O)[C@@H]2O)c(O)c1,,inactive
CC1=C(C(=O)OC2OC(COC3OC(CO)C(O)C(O)C3O)C(O)C(O)C2O)C(C)(C)CCC1 (stereo not given),,inactive
C[C@H]1[C@H](C)CC[C@]2(C(=O)OC3OC(CO)C(O)C(O)C3O)CC[C@]3(C(=O)O)C(=CCC4[C@@]5(C)CC[C@H](O[C@@H]6O[C@@H](C)[C@H](OC7OC(CO)C(O)C(O)C7O)[C@@H](O)[C@H]6O)C(C)(C)C5CC[C@]43C)[C@H]12 (stereo not given in full),inactive [at 9.29 µM],
